Results as given in PubChem BioAssay AID1159580 (chemical genetic matrix, 2015).
The whole screen tested about 5,500 compounds, of which about 2,000 (36%) were called active. Inconclusive results (about 18%) are left out. Cut-off read from the data, not from the text of the source: active = normalized growth mostly below about 0.91 (no sharp cut-off); inconclusive = no clear call, values can overlap the other calls; inactive = mostly above about 0.92. The list shows a part of the results.

Test: chemical genetic growth profiling, strain panel (AID 1159580);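 note: tested at 20 µM; growth read once vehicle control cultures reached saturation at 30 °C; 1 = growth at the plate median or of vehicle wells; lower values mean less growth of the strain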
Details: S. cerevisiae deletion strains, growth OD

Measured: normalized growth

C[C@@H]1CC[C@H]2[C@@H](C)C(O)O[C@@H]3O[C@@]4(C)CC[C@@H]1[C@]32OO4 (stereo partly specified)
active: locus YJR075W, strain HOC1, stronger effect = lower value 0.166 | locus YKL009W, strain mrt4, stronger effect = lower value 0.649 | locus YKL068W, stronger effect = lower value 0.775 | locus YKL085W, strain MDH1 (second series), stronger effect = lower value 0.363 | locus YKL085W, strain MDH1, stronger effect = lower value 0.363 | locus YKL160W, strain elf1, stronger effect = lower value 0.336 | locus YKL190W, strain CNB1, stronger effect = lower value 0.231 | locus YKR001C, strain vps1, stronger effect = lower value 0.587 | locus YKR026C, strain gcn3, stronger effect = lower value 0.407 | locus YKR091W, strain srl3, stronger effect = lower value 0.329 | locus YLL001W, strain dnm1, stronger effect = lower value 0.233 | locus YLL026W, stronger effect = lower value 0.243 | locus YLL041C, strain sdh2, stronger effect = lower value 0.3 | locus YLR027C, strain aat2, stronger effect = lower value 0.261 | locus YLR039C, strain RIC1, stronger effect = lower value 0.33 | locus YLR058C, strain SHM2, stronger effect = lower value 0.403 | locus YLR102C, strain apc9, stronger effect = lower value 0.419 | locus YLR113W, strain HOG1, stronger effect = lower value 0.323 | locus YLR221C, strain rsa3, stronger effect = lower value 0.204 | locus YLR258W, strain gsy2, stronger effect = lower value 0.279 | locus YLR262C, strain YPT6 (second series), stronger effect = lower value 0.322 | locus YLR262C, strain YPT6, stronger effect = lower value 0.486 | locus YLR268W, strain sec22, stronger effect = lower value 0.248 | locus YLR320W, strain mms22, stronger effect = lower value 0.236 | locus YLR330W, strain CHS5, stronger effect = lower value 0.307 | locus YLR342W, strain FKS1 (second series), stronger effect = lower value 0.483 | locus YLR342W, strain FKS1, stronger effect = lower value 0.563 | locus YLR357W, strain rsc2, stronger effect = lower value 0.358 | locus YLR370C, strain arc18, stronger effect = lower value 0.384 | locus YLR371W, strain rom2, stronger effect = lower value 0.528 | locus YLR384C, strain iki3, stronger effect = lower value 0.771 | locus YLR418C, strain cdc73, stronger effect = lower value 0.254 | locus YML016C, strain PPZ1, stronger effect = lower value 0.214 | locus YML032C, strain rad52, stronger effect = lower value 0.367 | locus YML120C, strain ndi1, stronger effect = lower value 0.29 | locus YML124C, strain tub3, stronger effect = lower value 0.421 | locus YMR058W, strain fet3, stronger effect = lower value 0.361 | locus YMR078C, strain ctf18, stronger effect = lower value 0.401 | locus YMR125W, strain sto1, stronger effect = lower value 0.462 | locus YMR129W, stronger effect = lower value 0.266 | locus YMR205C, strain PFK2, stronger effect = lower value 0.366 | locus YMR223W, strain ubp8, stronger effect = lower value 0.31 | locus YMR231W, strain pep5, stronger effect = lower value 0.84 | locus YMR263W, strain SAP30, stronger effect = lower value 0.47 | locus YNL067W, strain RPL9B, stronger effect = lower value 0.288
inactive: locus YMR307W, strain GAS1, stronger effect = lower value 0.661
